# Experimental data published in article PMC7826789 (International Journal of Molecular Sciences, 2021).
# Test system: INSR
# Conditions: Compound Concentration (nM):1000
# 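Note: KINOMEscan scanMAX binding as percent activity remaining versus control; lower means stronger binding.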
row,SMILES,Percent Control [%]
1,CCS(=O)(=O)c1ccc(OC)c(Nc2ncc(-c3cccc(F)c3)o2)c1 [GW621970X],100
2,CN(C)CCNC(=O)Nc1ccc(N(C)c2ccnc(Nc3ccc(CS(C)(=O)=O)cc3)n2)cc1.Cl [GW830900A],75
3,COc1cc(/C=N/Nc2ncnc3[nH]ncc23)ccc1O [GW578748X],94
4,COc1ccc2cc(-c3c(-c4ccncc4)nc(-c4ccc(S(C)(=O)=O)cc4C)n3C)ccc2c1 [SB-633825],100
5,COc1ccc(COc2ccc(Cc3cnc(N)nc3N)cc2OC)cc1 [GW632580X],69
6,COc1cccc(-n2ncc3c(N/N=C/c4ccncc4)ncnc32)c1 [GW784752X],100
7,CN(C)c1cc2c(Nc3ccc4c(cnn4Cc4ccccc4)c3)ncnc2cn1 [GW282974X],63
8,Cc1cc(O)cc(C)c1/C=C/c1cncc(C(N)=O)c1 [GW435821X],93
9,NS(=O)(=O)c1ccc(N/N=C2\C(=O)Nc3ccc(-c4cnco4)cc32)cc1 [GW276655],73
10,O=C(Nc1n[nH]c2nc(-c3ccc(O)cc3)c(Br)cc12)C1CC1 [SB-725317],100
11,NS(=O)(=O)c1ccc(Nc2ncc(-c3ccccc3)o2)cc1 [GW572399X],100
12,Cl.O=C(O[C@H]1CN[C@H](C#Cc2cc3ncnc(Nc4ccc5c(cnn5Cc5ccccc5)c4)c3s2)C1)N1CCOCC1 [GSK200398A],77
13,COc1ccccc1-c1cc(/C=C2\C(=O)Nc3ncc(Br)cc32)cc(Br)c1O [GW442130X],87
14,CC1=C(C(=O)Nc2ccc3[nH]ncc3c2)C(c2ccc(Cl)c(Cl)c2)CC(=O)N1 (stereo not drawn) [GSK299115A],100
15,COc1cc2ncnc(Nc3ccc4c(cnn4Cc4ccccc4)c3)c2cc1OC.Cl [GW282449A],100
16,O=C1Nc2ccc(C(=O)c3ccco3)cc2C1=Cc1cc(Cl)c(O)c(Cl)c1 [GW406108X],91
17,CC(C)COC(=O)c1ccc2c(c1)/C(=C/Nc1ccc(S(N)(=O)=O)cc1)C(=O)N2 [GW416981X],100
18,Cl.O=S1CCN(Cc2ccc(-c3ccc4ncnc(Nc5ccc(OCc6ccccc6)c(F)c5)c4c3)o2)CC1 [GW576924A],100
19,CCn1c(-c2nonc2N)nc2c(C#CC(C)(C)O)nc(OCCNC)cc21.Cl [GSK949675],100
20,COc1cc(C=NNc2ncnc3c2cnn3-c2ccccc2)ccc1O [GW513184X],100
21,Cl.O=C(Nc1ccc(Oc2ccc3[nH]c(NC(=O)c4ccccc4)nc3c2)cc1)Nc1cc(C(F)(F)F)ccc1F [GW709042A],85
22,Nc1ncnc2occ(-c3ccc(NC(=O)Nc4cc(C(F)(F)F)ccc4F)cc3)c12 [GW770249X],90
23,NS(=O)(=O)c1ccc(N/N=C2\C(=O)Nc3ccc(C(=O)NCc4ccncc4)cc32)cc1 [GW300657X],100
24,C/C(Nc1ccc(S(N)(=O)=O)cc1)=C1/C(=O)Nc2ccccc21 [GW335962X],66
25,C[C@@H](Oc1cc(-n2cnc3ccc(OC4CCN(C)CC4)cc32)sc1C(N)=O)c1ccccc1Cl [GSK579289A],64
26,COc1ccc2[nH]c3c4[nH]c5ccc(OC)cc5c4c4c(c3c2c1)C(=O)NC4=O [GW296115X],66
27,CN1CCN(C(=O)c2ccc(NC(=O)Nc3ccc(N(C)c4ccnc(Nc5ccc(CS(C)(=O)=O)cc5)n4)cc3)cc2)CC1.Cl [GW830263A],61
28,CCc1ccc(Oc2nccc(-c3c(-c4ccc(F)cc4)ncn3C3CCNCC3)n2)cc1 [SB-242719],77
29,NS(=O)(=O)c1ccc(N/N=C2\C(=O)Nc3ccc(Cl)cc32)cc1 [GW280670X],100

# Test system: IRAK1
# Conditions: Compound Concentration (nM):1000
row,SMILES,Percent Control [%]
1,COc1ccc2c(-c3ccnc(Nc4cccc(OC(F)(F)F)c4)n3)cnn2n1 [GW810372X],19
2,CCS(=O)(=O)c1ccc(OC)c(Nc2ncc(-c3cccc(OC)c3)o2)c1 [GW580509X],90
3,CC1=C(C(=O)Nc2ccc3[nH]ncc3c2)C(c2ccc3ccccc3c2)CC(=O)N1 (stereo not drawn) [GSK270822A],72
4,COc1cccc(-c2c[nH]c3c(N/N=C/c4ccncc4)ncnc23)c1 [GW814408X],23
5,Cl.O=C(Nc1ccc(Oc2ccc3[nH]c(NC(=O)c4ccco4)nc3c2)cc1)Nc1cc(C(F)(F)F)ccc1F [GW683134A],91
6,COC(=O)Nc1nc2ccc(Oc3ccc(NC(=O)Nc4cc(C(F)(F)F)ccc4F)cc3)cc2s1.Cl [GW693917A],97
7,COc1cc(N2CCN(C(C)C)CC2)ccc1Nc1nc(Nc2ccc(F)cc2C(=O)NC[C@@H](O)CO)c2cc[nH]c2n1 [GSK1392956A],90
8,COc1cc2ncn(-c3cc(O[C@H](C)c4ccccc4Cl)c(C(N)=O)s3)c2cc1OC [GSK237701A],64
9,Cl.c1ccc(Cc2nc3ccc(Nc4ncnc5ccccc45)cc3[nH]2)cc1 [GR269666A],100
10,COc1cc(C)c(N(C)C(=O)CN(C)C)cc1Nc1nc(Nc2cccc(F)c2C(N)=O)c2cc[nH]c2n1 [GSK2219385],95
11,NS(=O)(=O)c1ccc(N/N=C2\C(=O)Nc3ccc(C(=O)NCCc4c[nH]cn4)cc32)cc1 [GW300660X],82
12,CCS(=O)(=O)c1ccc(OC)c(Nc2ncc(-c3cccc(F)c3)o2)c1 [GW621970X],48
13,CN(C)CCNC(=O)Nc1ccc(N(C)c2ccnc(Nc3ccc(CS(C)(=O)=O)cc3)n2)cc1.Cl [GW830900A],59
14,COc1cc(/C=N/Nc2ncnc3[nH]ncc23)ccc1O [GW578748X],31
15,COc1ccc2cc(-c3c(-c4ccncc4)nc(-c4ccc(S(C)(=O)=O)cc4C)n3C)ccc2c1 [SB-633825],68
16,COc1ccc(COc2ccc(Cc3cnc(N)nc3N)cc2OC)cc1 [GW632580X],99
17,COc1cccc(-n2ncc3c(N/N=C/c4ccncc4)ncnc32)c1 [GW784752X],37
18,CN(C)c1cc2c(Nc3ccc4c(cnn4Cc4ccccc4)c3)ncnc2cn1 [GW282974X],100
19,Cc1cc(O)cc(C)c1/C=C/c1cncc(C(N)=O)c1 [GW435821X],100
20,NS(=O)(=O)c1ccc(N/N=C2\C(=O)Nc3ccc(-c4cnco4)cc32)cc1 [GW276655],79

row,SMILES,Percent Control [%]
1,O=C(Nc1n[nH]c2nc(-c3ccc(O)cc3)c(Br)cc12)C1CC1 [SB-725317],56
2,NS(=O)(=O)c1ccc(Nc2ncc(-c3ccccc3)o2)cc1 [GW572399X],99
3,Cl.O=C(O[C@H]1CN[C@H](C#Cc2cc3ncnc(Nc4ccc5c(cnn5Cc5ccccc5)c4)c3s2)C1)N1CCOCC1 [GSK200398A],100
4,COc1ccccc1-c1cc(/C=C2\C(=O)Nc3ncc(Br)cc32)cc(Br)c1O [GW442130X],74
5,CC1=C(C(=O)Nc2ccc3[nH]ncc3c2)C(c2ccc(Cl)c(Cl)c2)CC(=O)N1 (stereo not drawn) [GSK299115A],88
6,COc1cc2ncnc(Nc3ccc4c(cnn4Cc4ccccc4)c3)c2cc1OC.Cl [GW282449A],100
7,O=C1Nc2ccc(C(=O)c3ccco3)cc2C1=Cc1cc(Cl)c(O)c(Cl)c1 [GW406108X],86
8,CC(C)COC(=O)c1ccc2c(c1)/C(=C/Nc1ccc(S(N)(=O)=O)cc1)C(=O)N2 [GW416981X],50
9,Cl.O=S1CCN(Cc2ccc(-c3ccc4ncnc(Nc5ccc(OCc6ccccc6)c(F)c5)c4c3)o2)CC1 [GW576924A],100
10,CCn1c(-c2nonc2N)nc2c(C#CC(C)(C)O)nc(OCCNC)cc21.Cl [GSK949675],92
11,COc1cc(C=NNc2ncnc3c2cnn3-c2ccccc2)ccc1O [GW513184X],43
12,Cl.O=C(Nc1ccc(Oc2ccc3[nH]c(NC(=O)c4ccccc4)nc3c2)cc1)Nc1cc(C(F)(F)F)ccc1F [GW709042A],89
13,Nc1ncnc2occ(-c3ccc(NC(=O)Nc4cc(C(F)(F)F)ccc4F)cc3)c12 [GW770249X],95
14,NS(=O)(=O)c1ccc(N/N=C2\C(=O)Nc3ccc(C(=O)NCc4ccncc4)cc32)cc1 [GW300657X],71
15,C/C(Nc1ccc(S(N)(=O)=O)cc1)=C1/C(=O)Nc2ccccc21 [GW335962X],82
16,C[C@@H](Oc1cc(-n2cnc3ccc(OC4CCN(C)CC4)cc32)sc1C(N)=O)c1ccccc1Cl [GSK579289A],73
17,COc1ccc2[nH]c3c4[nH]c5ccc(OC)cc5c4c4c(c3c2c1)C(=O)NC4=O [GW296115X],94
18,CN1CCN(C(=O)c2ccc(NC(=O)Nc3ccc(N(C)c4ccnc(Nc5ccc(CS(C)(=O)=O)cc5)n4)cc3)cc2)CC1.Cl [GW830263A],58
19,CCc1ccc(Oc2nccc(-c3c(-c4ccc(F)cc4)ncn3C3CCNCC3)n2)cc1 [SB-242719],95
20,NS(=O)(=O)c1ccc(N/N=C2\C(=O)Nc3ccc(Cl)cc32)cc1 [GW280670X],100
